# Measurements: PubChem BioAssay (Tox21)
# Several values for one entry are separate records, joined by “and”; a condition that tells them apart may be missing. Equal values may be shown once. Inconclusive results are not listed. Entries that show only a call come without a potency. Activity calls are given as the source filed them. Unless noted, the call rests on the fitted dose curve.
# Assay: qHTS assay for small molecules that induce genotoxicity in human embryonic kidney cells expressing luciferase-tagged ATAD5 (AID 651632; active means well fitted activation curve with a large enough effect in the repeat runs; further: nearly all actives have a fitted effect of over 15% in size)
# Conditions: HEK293T ATAD5-luciferase induction, 16 h; series mostly up to 83.3 µM
# In short: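 Quantitative HTS in HEK293T expressing luciferase-tagged ATAD5, whose levels rise upon DNA damage. Exposure ran 16 hr at 37C and 5% CO2, with luminescence read 30 min after Amplite addition at room temperature.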
# Potency means the concentration at half of the fitted maximal effect.
row,Structure (SMILES),Potency
1,[O-][n+]1ccccc1SSc1cccc[n+]1[O-],2.66 µM (active)
2,CCCCCCCCCCCCCCCCCC[N+](C)(C)Cc1ccccc1,inactive
3,CCCC(C)c1ccccc1O (stereo unspecified),inactive
4,CCCCCCCCCCCCCC[P+](CCCC)(CCCC)CCCC (tested in a mixture with another compound),inactive
5,Oc1cccc(-c2c3nc(c(-c4cccc(O)c4)c4ccc([nH]4)c(-c4cccc(O)c4)c4nc(c(-c5cccc(O)c5)c5ccc2[nH]5)CC4)C=C3)c1,inactive
6,Cc1cccc(S(=O)(=O)O)c1C,inactive
7,CCCCCCCCS(=O)C(C)Cc1ccc2c(c1)OCO2 (stereo unspecified),inactive
8,CCOC(=O)/C=C(C)/C=C/C=C(C)/C=C/c1c(C)cc(OC)c(C)c1C,inactive
9,CC(NN)c1ccccc1 (stereo unspecified),inactive
10,CCCCC(CC)COC(=O)c1ccccc1C(=O)O (stereo unspecified),inactive
11,CCCCc1oc2ccc(NS(C)(=O)=O)cc2c1C(=O)c1ccc(OCCCN(CCCC)CCCC)cc1,inactive
12,CCCCCOC(=O)CCCC,inactive
13,NNc1nc(-c2ccc(N)cc2)cs1,inactive
14,CCc1cc(Cc2cc(CC)cc(C(C)(C)C)c2O)c(O)c(C(C)(C)C)c1,inactive
15,CCCCCCCCCCC=O,inactive
16,CCCCC(CC)CN=C(N)NC(N)=NCCCCCCN=C(N)NC(N)=NCC(CC)CCCC (stereo unspecified),inactive
17,O=C(c1ccc(O)cc1O)c1ccc(O)cc1O,inactive
18,CCOC(=O)O[C@]1(C(=O)OCCl)CC[C@H]2[C@@H]3CCC4=CC(=O)C=C[C@]4(C)[C@H]3[C@@H](O)C[C@@]21C,inactive
19,Clc1ccc2cc3ccccc3cc2c1,inactive
20,C1CCCC1,inactive
21,CCCCC(CC)COP(=O)(O)OCC(CC)CCCC (stereo unspecified),inactive
22,C[n+]1cc2c3c(ccc2c2ccc4cc5c(cc4c21)OCO5)OCO3,inactive

# Assay: qHTS assay for small molecule agonists of the p53 signaling pathway - cell viability (AID 651633); further: nearly all actives have a fitted effect of over 30% in size
# Conditions: p53RE-bla HCT-116 viability, ATP luminescence, 16 h; series mostly up to 83.3 µM
# In short: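 p53RE-bla cells were treated with compound for 16 hours at 37 C. Cytotoxicity was then measured as CellTiter-Glo luminescence after 30 min at room temperature.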
row,Structure (SMILES),Potency
1,Cc1cc(O)c(C(C)(C)C)cc1C(C)(C)C,9.69 µM (active)
2,C=CC(=O)OCCn1c(=O)n(CCOC(=O)C=C)c(=O)n(CCOC(=O)C=C)c1=O,27.3 µM (active)
3,CCCCCCCCCCn1cc[n+](CCCCCCCCCC)c1C,68.7 µM (active)
4,O=C(Nc1ccc(Oc2ccc(Cl)cc2)c(Cl)c1)c1cc(I)cc(I)c1O,4.22 µM (active)
5,CCCN(CCC)C(=O)C(CCC(=O)OCCCN1CCN(CCOC(=O)Cc2c(C)n(C(=O)c3ccc(Cl)cc3)c3ccc(OC)cc23)CC1)NC(=O)c1ccccc1 (stereo unspecified),inactive
6,CN1CCN(CCC(=O)N2c3ccccc3Sc3ccc(C(F)(F)F)cc32)CC1,inactive
7,Oc1ccc(Cl)cc1Sc1cc(Cl)ccc1O,26.6 µM (active) and 54.4 µM (active)
8,CCCCN1CCCC[C@H]1C(=O)Nc1c(C)cccc1C,inactive
9,CCCC/C=C/CCCCO,inactive
10,O=C(OCC(COC(=O)c1ccccc1)(COC(=O)c1ccccc1)COC(=O)c1ccccc1)c1ccccc1,inactive
11,O=S1(=O)CC(Cl)(Cl)C(Cl)(Cl)C1,3.06 µM (active)
12,N#CSc1ccc(N)c([N+](=O)[O-])c1,inactive
13,C=C(C)C(=O)OCC[N+](C)(C)C,inactive
14,CC1=NC(C)OC1C (stereo unspecified),inactive
15,COCCCC/C(=N\OCCN)c1ccc(C(F)(F)F)cc1,inactive
16,Cc1ccc(-n2nc(C(C)(C)C)cc2NC(=O)Nc2ccc(OCCN3CCOCC3)c3ccccc23)cc1,inactive
17,CCCCCCCC[N+](CCCCCCCC)(CCCCCCCC)CCCCCCCC,13.7 µM (active)
18,CCCCCCOC(=O)c1ccc(O)cc1,inactive
19,[O-][n+]1ccccc1SSc1cccc[n+]1[O-],inactive
20,CCCCCCCCCCCCCCCCCC[N+](C)(C)Cc1ccccc1,24.6 µM (active)
21,CCCC(C)c1ccccc1O (stereo unspecified),inactive
22,CCCCCCCCCCCCCC[P+](CCCC)(CCCC)CCCC (tested in a mixture with another compound),27.5 µM (active)
23,Oc1cccc(-c2c3nc(c(-c4cccc(O)c4)c4ccc([nH]4)c(-c4cccc(O)c4)c4nc(c(-c5cccc(O)c5)c5ccc2[nH]5)CC4)C=C3)c1,9.44 µM (active)
24,Cc1cccc(S(=O)(=O)O)c1C,inactive
25,CCCCCCCCS(=O)C(C)Cc1ccc2c(c1)OCO2 (stereo unspecified),inactive
26,CCOC(=O)/C=C(C)/C=C/C=C(C)/C=C/c1c(C)cc(OC)c(C)c1C,inactive
27,CC(NN)c1ccccc1 (stereo unspecified),inactive
28,CCCCC(CC)COC(=O)c1ccccc1C(=O)O (stereo unspecified),inactive
29,CCCCc1oc2ccc(NS(C)(=O)=O)cc2c1C(=O)c1ccc(OCCCN(CCCC)CCCC)cc1,29.8 µM (active)
